Test results published in paper PMC4336329 (PLoS ONE, 2015).
The campaign covered roughly 310,000 compounds. About 14,000 (4.5%) showed an effect of 50% or more. The effect is printed as a negative number. What follows is part of a selection rich in strong results, with near analogues and random picks from the rest.

target: human ether-à-go-go-related gene (hERG) potassium channel (human, UniProt Q12809); test: primary screen, population patch clamp on CHO cells stably expressing hERG; higher = less effect of the substance
Sequence (Q12809 whole entry, looked up): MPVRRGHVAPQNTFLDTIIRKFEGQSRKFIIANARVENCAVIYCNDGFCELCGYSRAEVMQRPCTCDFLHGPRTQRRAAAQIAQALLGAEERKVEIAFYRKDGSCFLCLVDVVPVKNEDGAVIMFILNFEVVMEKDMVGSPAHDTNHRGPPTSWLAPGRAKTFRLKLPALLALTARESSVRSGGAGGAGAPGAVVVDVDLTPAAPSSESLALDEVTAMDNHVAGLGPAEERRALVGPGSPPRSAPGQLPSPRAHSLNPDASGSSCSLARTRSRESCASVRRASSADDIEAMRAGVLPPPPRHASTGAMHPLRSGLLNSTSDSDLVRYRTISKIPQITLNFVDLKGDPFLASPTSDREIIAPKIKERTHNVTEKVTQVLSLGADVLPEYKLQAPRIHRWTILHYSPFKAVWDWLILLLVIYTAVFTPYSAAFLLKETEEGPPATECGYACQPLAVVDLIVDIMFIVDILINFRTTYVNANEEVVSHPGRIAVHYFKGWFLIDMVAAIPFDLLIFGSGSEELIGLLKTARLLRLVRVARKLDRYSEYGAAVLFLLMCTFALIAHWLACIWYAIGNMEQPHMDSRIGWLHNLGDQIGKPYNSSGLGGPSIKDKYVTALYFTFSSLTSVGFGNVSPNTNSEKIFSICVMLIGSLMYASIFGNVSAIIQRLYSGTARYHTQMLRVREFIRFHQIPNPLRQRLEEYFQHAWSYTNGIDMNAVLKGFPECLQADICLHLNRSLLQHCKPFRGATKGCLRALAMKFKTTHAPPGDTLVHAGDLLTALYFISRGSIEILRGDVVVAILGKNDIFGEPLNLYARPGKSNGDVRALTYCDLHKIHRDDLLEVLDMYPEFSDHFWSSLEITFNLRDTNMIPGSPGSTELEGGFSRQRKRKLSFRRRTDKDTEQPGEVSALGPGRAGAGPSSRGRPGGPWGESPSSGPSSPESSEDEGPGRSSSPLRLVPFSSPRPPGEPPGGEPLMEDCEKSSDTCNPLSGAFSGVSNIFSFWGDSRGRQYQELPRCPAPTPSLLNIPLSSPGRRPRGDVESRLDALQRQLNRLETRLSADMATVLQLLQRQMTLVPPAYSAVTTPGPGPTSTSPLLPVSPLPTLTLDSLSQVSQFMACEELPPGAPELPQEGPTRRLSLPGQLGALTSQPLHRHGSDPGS
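Also: peak tail current of the secondary pulse compared with the same well before compound.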

Compound | hERG current change (%, negative = inhibition) at 10uM [%]
COc1ccccc1CNC(=O)C1CCN(Cc2nc(-c3cccc(Cl)c3)oc2C)CC1 | -78
Cn1nc(C(=O)OCC(=O)NCCc2ccccc2)c2ccccc2c1=O | 2.9
CN(C(=O)/C=C/c1ccc2c(c1)OCO2)c1ccccc1 | -4.59
COc1ccc(OC)c(CNc2nc3ccccc3n2CCN2CCCCC2)c1 | -72.4
Cc1ccc(C2=C(CC(=O)O)C(=O)CC2)cc1 | 12.1
O=C(NNC(=O)C1CCC1)c1cccc(Cl)c1 | -5.52
O=C(Nc1ccc(Br)cc1)c1cccc(OC(=S)N2CCOCC2)c1 | 17
Cc1cccc(C(=O)N2CCN(CCNC(=O)C(=O)Nc3ccc(F)cc3)CC2)c1 | -38.8
Brc1ccc(-c2nn[nH]n2)cc1 | 11.2
COC(=O)c1ccc(N2CCN(C(=O)C3CC3)CC2)c([N+](=O)[O-])c1 | -7.61
NC(=S)N/N=C1\CC(c2ccc3c(c2)OCCCO3)Oc2ccc(F)cc21 (stereo not drawn) | 6.23
CCC(=O)N(CCCN(C)C)c1nc(-c2cc(OC)ccc2OC)cs1.Cl | -37.3
Cc1ccccc1NC(=O)c1ccc(CN2CCC(Cc3ccccc3)CC2)cc1 | -52.2
Cc1cccc2nc(CSCc3ccco3)cn12 | -2.01
O=C(Nc1nc2ccc(Cl)cc2s1)c1ccc(Br)o1 | 4.25
CCC(C)c1ccccc1N1CC(C(=O)NCCC2=CCCCC2)CC1=O (stereo not drawn) | 8.97
Cn1c(=O)c2c(nc(CN3CCN(Cc4ccccc4)CC3)n2Cc2ccc(Cl)cc2)n(C)c1=O | -68
Cc1nnc(-c2cnn(C)c2N)n1Cc1ccc2c(c1)OCO2 | 5.96
CN1CCN(c2ccc(-c3cccc(NC(=O)COc4ccc(Cl)cc4Cl)c3)nn2)CC1 | 6.83
C/C(=C/c1ccccc1)C(=O)N1CC(C)OC(C)C1 (stereo not drawn) | 11.7
O=C(COc1ccc(Cl)cc1)Nc1cccc(S(=O)(=O)NC2=NCCCCC2)c1 | -42.1
Cn1c(O)c(C=NCCN2CCNCC2)c(=O)[nH]c1=O | 13.6
NS(=O)(=O)c1ccc(NC(=O)COC(=O)CSc2n[nH]c(-c3ccccc3)n2)cc1 | 12

Compound | hERG current change (%, negative = inhibition) at 10uM [%]
Cc1ccc(C2Nc3ccccc3NC3=C2C(=O)CC(C)(C)C3)c(O)c1 (stereo not drawn) | 3.15
Br.CC1(C(=O)CSc2nc3ccccc3s2)CCC(=O)O1 (stereo not drawn) | -2.67
CCC(C)NCCCCOc1ccc(Cl)cc1C.O=C(O)C(=O)O (stereo not drawn) | -58.6
COc1ccc(CCn2c(=N)c(C(=O)NCC3CCCO3)cc3c(=O)n4cccc(C)c4nc32)cc1 (stereo not drawn) | -79.7
CCN1CCCC1CN(Cc1cc2ccc(C)c(C)c2[nH]c1=O)C(=O)Nc1ccccc1OC (stereo not drawn) | -63.3
Cn1c(=O)c2c(ncn2CC(=O)OCc2ccccc2)n(C)c1=O | -6.21
C/C(=N/NC(=O)CN1CCN(Cc2ccccc2)CC1)c1ccc([N+](=O)[O-])cc1 | -76.5
COc1ccc(S(=O)(=O)NCc2ccncc2)cc1NC(=O)c1ccccc1 | -34.7
CC(C)N1C(=O)CCC1C(=O)N1CCC(Cc2ccccc2)CC1 (stereo not drawn) | -25.3
CCOC(=O)C1CCCN(CCC(C)c2ccccc2)C1 (stereo not drawn) | -36.5
COc1ccc(Cl)cc1NC(=O)C(C)Sc1nncn1C (stereo not drawn) | 0.256
CCOc1ccc(S(=O)(=O)N2CCCCC2)cc1NC(=O)CN1C(=O)NC(CC)(c2ccccc2)C1=O (stereo not drawn) | -15
CCCCCCCCNC(=O)c1cccnc1SCC(=O)Nc1ccc(OC)cc1OC | 5.99
CSc1nnc(-c2ccc(Br)s2)n1C | 1.98
Cc1nn(Cc2ccc(Cl)cc2)c2sc(C(=O)O)cc12 | 31.1
Cc1cc(C(=O)NNc2cc(Cl)ccc2Cl)no1 | 6.55
CCc1ccc(/C=N/NC(=O)C(=O)NCCCN2CCOCC2)cc1 | -23.6
O=C(CSc1nc2ccccc2c(=O)[nH]1)Nc1ccccc1C(F)(F)F | -2.68
CCOC(=O)c1ccc(N2CN(CCc3ccccc3)CNC2=S)cc1 | 6.21
Cc1ccc(OCc2nnc(SCC(=O)c3ccccc3)n2-c2ccccc2)cc1 | 1.75
Cc1oc2c(C)c3oc(=O)c(CCC(=O)NCCCN4CCOCC4)c(C)c3cc2c1C | -6.99
CCOc1cccc2cc(-c3csc(NC(=O)CCC(=O)NCCN4CCCCC4C)n3)c(=O)oc12 (stereo not drawn) | -34.9
CC1CCCCC1NC(=O)CSc1ccc([N+](=O)[O-])cc1 (stereo not drawn) | -52.6

Compound | hERG current change (%, negative = inhibition) at 10uM [%]
COc1ccc(OC)c(NC(=O)CSc2nc3ccccc3c(=O)n2CC2CCCO2)c1 (stereo not drawn) | -41.2
O=S(=O)(Nc1ccc(Cc2ccncc2)cc1)c1ccc(Cl)cc1 | 12.4
O=C(NCCCn1ccnc1)/C(=C\c1cccnc1)NC(=O)c1cccc(Br)c1 | -0.509
O=C(c1ccco1)N1CCN(Cc2ccc(Cl)cc2)CC1 | -14
Nn1c(SCC(=O)Nc2ccccc2F)nnc1-c1cccs1 | -65.7
CCN1CCc2c(C#N)c(N3CCCCC3)nc(NCc3ccccc3)c2C1 | -39.8
CCNC(=S)N/N=C(\C)c1cccc([N+](=O)[O-])c1 | -45.9
COc1cc(C(=O)OCc2ccc([N+](=O)[O-])cc2)cc(OC)c1OC | 2.74
O=C(/C=C/c1ccc(Cl)cc1)NC1CC2CCC1C2 (stereo not drawn) | -53.1
COc1ccc(C2=NC(C)(C)Cc3cc(OC)c(OC)cc32)cc1 | -44
O=C(N/N=C/c1ccc(O)c([N+](=O)[O-])c1)c1ccncc1 | -7.5
O=C(NCCN1CCN(c2ccccc2)CC1)C1(S(=O)(=O)c2ccc(Cl)cc2)CC1 | -50.2
c1cncc(-c2noc(C34CC5CC(CC(C5)C3)C4)n2)c1 | -0.918
COc1ccc(C(=O)N/N=C/c2ccc(OC(=O)c3cccc4ccccc34)c([N+](=O)[O-])c2)cc1 | 3.57
Cc1ccc(-n2[nH]c(C)c(C=Nc3cc(C)ccn3)c2=O)cc1 | -1.12
Cc1ccc(SCCC(=O)Nc2ccccc2Br)cc1 | 12.8
CCCCc1nc(NCCO)c(C#N)c2c1CCCC2 | -15.7
CN(C)CCCN(C(=O)c1sc2ccccc2c1Cl)c1nc2ccc(F)cc2s1.Cl | -19.7
Cc1ccc(C(=O)Nc2cccc(S(=O)(=O)N3CCCC3)c2)o1 | -9.98
CN(C)CC#CCOC(c1ccccc1)c1ccccc1.Cl | -16.1
COc1cc(C(=O)NCC2CCCCC2)cc(OC)c1OC | -67.3
COc1ccc(CC(=O)OCc2cc3ccc(C)cc3[nH]c2=O)cc1 | 9.18
O=C(NCC1CC1)c1cc(-c2ccccc2)nn1CC1CC(c2cccc([N+](=O)[O-])c2)=NO1 (stereo not drawn) | -60.8

Compound | hERG current change (%, negative = inhibition) at 10uM [%]
O=C(CN1CCN(Cc2ccccc2)CC1)c1ccccc1 | 1.35
COc1ccc(-c2cc(C#N)nc(N3CCN(c4ccccc4)CC3)n2)cc1 | 3.41
COc1ccc(SC[C@H](Cc2ccccc2)N2CCN(CCc3ccccc3)CCC2=O)cc1 | -74.6
CC(OC(=O)C1CC1)C(=O)Nc1ncc(Cl)cc1Cl (stereo not drawn) | 18.1
CCN(CC(=O)NCc1ccc(Cl)cc1)C(=O)/C=C/c1cccs1 | -49.1
CC(CNC(=O)c1ccc(OC2CCN(Cc3ccccn3)CC2)cc1)Oc1cccnc1 (stereo not drawn) | -21.9
O=C(CSc1nc2ccccc2[nH]1)Nc1ccc(N2CCOCC2)cc1 | 8.65
Cc1cc(N2CCN(c3ccccc3)CC2)n2cc(-c3ccccc3)nc2n1 | -75.3
Cc1ccnc(NC(=O)C2CCN(S(=O)(=O)c3ccc(Cl)c(C(F)(F)F)c3)CC2)c1 | -14.2
Cc1ccc(C(=O)N/C(=C\c2cccnc2)c2nc3ccccc3[nH]2)cc1 | -19.7
CCOC(=O)c1ccccc1NC(=O)COC(=O)C1=COCCO1 | 4.78
Cc1nn(C)c(Oc2cccc(Cl)c2)c1C#N | 8.31
O=C(c1cccc([N+](=O)[O-])c1)N1CCN(c2cccc(Cl)c2)CC1 | -57.4
COc1ccc(C2=NOC(C(=O)N3CCN(C(=O)c4ccco4)CC3)C2)cc1OC (stereo not drawn) | 0.127
CN(C)C(=O)c1nc2ccc(Cl)cn2c1CN1CCCC(OCc2ccccc2)C1 (stereo not drawn) | -36.2
COc1ccc(C2=NS(=O)(=O)N(C)C(C(=O)NC(C)c3ccccc3)=C2)cc1 (stereo not drawn) | -23.8
O=C1C2CCCN2C(c2ccccc2)N1c1nccs1 (stereo not drawn) | 17.7
COc1ccccc1NC(=O)N(CCN1CCOCC1)Cc1cc2cc(C)cc(C)c2[nH]c1=O | -33.2
Cn1cccc1Cc1nnc(SCC(=O)NC2CCCC2)n1-c1ccc(F)cc1 | -19
Cc1ccc(-n2ncc3c2CCCC3NC(=O)CCc2cnn(C)c2)cc1C (stereo not drawn) | 7.27
Cc1ccc(S(=O)(=O)N2CCN(C(=O)c3ccc(N4CCCCC4)c([N+](=O)[O-])c3)CC2)cc1 | -10.2
